Results filed as inconclusive are left out. Active and inactive are the calls of the source. Calls come from the whole dose curve; as a rule, active = well fitted cell-killing curve with a large enough effect; inconclusive = small, poorly fitted or top-dose-only effect, or effect the other way; inactive = flat fitted curve, though single readings scatter.
Columns and labels:
Experiment in all cases: Primary qHTS to identify gynecologic anti-cancer compounds using libraries of approved drugs and bioactive compounds (AID 1345084); note: nearly all actives have a fitted effect of over 55% in size
Settings in all cases: Gynecologic cancer cell panel viability, ATPlite luminescence, 48 h; series mostly up to 57.5 µM
[1] = tested on: OV90
Outline: (§1)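 Cells, 1,000 per well, were allowed to settle for 16 h at 37 C before compound addition. Five concentrations were tested for 48 h, and viability was read by ATPlite luminescence after 15 min at room temperature.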

[2] = tested on: PA-1
Outline: as §1

[3] = tested on: SKOV3
Outline: as §1

[4] = tested on: Tov-21-G
Outline: as §1

[5] = tested on: Tov112D
Outline: as §1

Measured: Potency
Potency is the fitted concentration of half-maximal effect.

CC(=O)/C=C/C1(O)C(C)=CC(=O)CC1(C)C (centres undefined)
inactive: all assays above

C=C1C(=O)OC[C@H]2C(C(=O)O)=CC3CC(C)(C)C[C@@]132 (some centres undefined)
inactive: all assays above

C=C1CCC2C(C)(C)CCC[C@]2(C)[C@H]1CC/C(C)=C/C(=O)O (some centres undefined)
inactive: all assays above

CC(CNS(=O)(=O)C(C)C)c1ccc(-c2ccc(C#N)cc2)cc1 (centres undefined)
active: [1] 10 µM | [3] 8.91 µM
inactive: [2] | [4]

COc1cc(/C=C/C(=O)OC[C@H]2O[C@@H](OC3OC=C(C(=O)O)C4C(O)CC(C)(O)C34)[C@H](O)[C@@H](O)[C@@H]2O)cc(OC)c1O (some centres undefined)
inactive: all assays above

COc1cnc(-c2ccc(Cn3c(CC(C)(C)C(=O)O)c(SC(C)(C)C)c4cc(OC[C@@H]5Cc6ccccc6N5C(C)=O)ccc43)cc2)nc1
inactive: all assays above

O=C(C1OC1/C=C/c1ccc2c(c1)OCO2)N1CCCCC1 (centres undefined)
inactive: all assays above

C=C(C)[C@@H]1CC[C@]2(C(=O)O)CC[C@]3(C)[C@H](CCC4[C@@]5(C)CCC(=O)C(C)(C)C5C(O)C[C@]43C)C12 (some centres undefined)
inactive: all assays above

O=C(NC1CCN(CC(F)(F)F)CC1)c1ccc(-c2cccc(F)c2)nc1
inactive: all assays above
